Assay results as given in PubChem BioAssay AID1903 (Southern Research Specialized Biocontainment Screening …, 2009).
Values joined by “and” are separate entries in the source; they are usually repeats but may differ in a detail not shown here. Equal values may be shown once. The campaign covered roughly 310,000 compounds. About 1,200 (0.39%) were called active. The rule behind the calls is not given here. Not all results are given here. Measured potencies and affinities stand elsewhere.

Each compound was assayed against Large T antigen (Simian virus 40) (UniProt P03070) (assay: TAg ATPase/helicase activity blockers – biochemical (AID 1903)). Details: SV40 large T antigen ATPase/helicase inhibition assay; at 20 µM; active compounds read high.
Large T antigen (Simian virus 40), sequence (P03070 whole entry, looked up): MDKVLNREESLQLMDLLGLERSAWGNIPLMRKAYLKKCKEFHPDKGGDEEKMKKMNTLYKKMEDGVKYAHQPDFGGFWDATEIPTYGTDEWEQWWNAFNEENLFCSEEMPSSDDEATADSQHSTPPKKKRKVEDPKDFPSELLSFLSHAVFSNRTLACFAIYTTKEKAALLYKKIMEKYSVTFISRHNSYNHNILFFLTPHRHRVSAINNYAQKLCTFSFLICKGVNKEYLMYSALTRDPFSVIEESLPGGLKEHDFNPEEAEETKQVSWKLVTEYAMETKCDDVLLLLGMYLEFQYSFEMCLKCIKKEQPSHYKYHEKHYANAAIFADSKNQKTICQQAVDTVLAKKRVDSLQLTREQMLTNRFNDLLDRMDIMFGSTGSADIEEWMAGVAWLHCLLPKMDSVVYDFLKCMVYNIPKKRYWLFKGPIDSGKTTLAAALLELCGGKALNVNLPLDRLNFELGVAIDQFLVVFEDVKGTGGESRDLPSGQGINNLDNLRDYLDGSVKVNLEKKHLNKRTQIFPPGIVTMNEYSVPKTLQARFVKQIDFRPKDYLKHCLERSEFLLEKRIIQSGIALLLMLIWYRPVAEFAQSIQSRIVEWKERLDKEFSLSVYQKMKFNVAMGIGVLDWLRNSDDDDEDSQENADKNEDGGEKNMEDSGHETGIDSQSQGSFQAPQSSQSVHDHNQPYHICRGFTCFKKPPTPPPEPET

inhibition, inactive:
CC(=O)Nc1ccc(N/C=C2/CCCC2=O)cc1 16.2%
Cc1ccc(N/C=C2\CCCCC2=O)c(C)c1 8.76%
Cc1ccccc1NC(=S)NCc1ccccc1 7.25%
CCOC(=O)c1cccc(Nc2nc(-c3cccnc3)nc3ccccc23)c1 6.16%
COc1ccc(CNC(=O)CSc2nnc(C)c(=O)[nH]2)cc1 8.06%
O=C1CC(Nc2ccccc2)C(=O)N1c1ccc(N2CCOCC2)cc1 (centres undefined) 6.8%
O=C1CC(Nc2ccc(N3CCOCC3)cc2)C(=O)N1c1ccccc1 (centres undefined) 21.4%
S=c1[nH]nc(C2CCCCC2)n1/N=C/c1ccc(Br)cc1 0.57%
CCOc1cc(CNCCO)cc(Br)c1OCc1cccs1 10.3%
CCN(CC)S(=O)(=O)c1ccc(NC(=O)c2cnccn2)cc1 19.6%
CCN(C(=O)CN1CCN(c2ccccc2)CC1)c1c(N)n(Cc2ccccc2)c(=O)[nH]c1=O 14.1%
CCN(C(=O)CN1CCN(c2ccc(OC)cc2)CC1)c1c(N)n(Cc2ccccc2)c(=O)[nH]c1=O 21.5%
Cc1ccc(C(=O)N/C(=C\c2ccc3c(c2)OCO3)C(=O)Nc2ccc(C(=O)O)cc2)cc1 1.87%
COCCN(C(=O)COC(=O)c1cc2c(s1)CCCC2)c1c(N)n(Cc2ccccc2)c(=O)[nH]c1=O 4.52%
CCC1CCc2sc(C(=O)OCC(=O)N(CCOC)c3c(N)n(Cc4ccccc4)c(=O)[nH]c3=O)cc2C1 (centres undefined) 16.3%
CCN1/C(=C2/SC(=S)N(NC(C)=O)C2=O)Sc2ccccc21 0.32%
Cc1ccc(-n2cc(CNCC3CC(=O)N(C4CC4)C3)c(-c3cccc(C)c3)n2)cc1 (centres undefined) 4.43%
CCOc1ccc(N=Cc2ccc3ccccc3c2)cc1 21.9%
O/N=C/c1ccc2ccccc2c1 70.8%
COc1ccc(S(=O)(=O)N(C)c2ccc(OC(=O)C(C)Oc3ccc(F)cc3)cc2)cc1 (centres undefined) 13%
N/C(=N\N=C\c1ccc2c(c1)OCO2)c1nonc1N 7.74%
Cc1cc(=O)oc2c(CN(CC(C)C)CC(C)C)c(O)ccc12 15.8%
Cc1cc(=O)oc2c(CN3CCCC3)c(O)ccc12 4.61%
COc1ccc(CCN2C(=NC(=O)CC(C)C)SC3CS(=O)(=O)CC32)cc1 (centres undefined) 0.43%
CCCOc1ccc(/C=N/NC(=O)c2nnn(-c3nonc3N)c2-c2cccs2)cc1OC 10.3%
COc1cccc(/C=N/NC(=O)c2cccs2)c1 -1.95%
COc1ccc(/C=N/NC(=S)Nc2cccc(C(=O)O)c2)cc1OC 19.3%
COc1cc(/C=N/NC(=S)Nc2cccc(C(=O)O)c2)cc(OC)c1OC 5.01%
COc1cc(/C=N/NC(=O)c2cccs2)ccc1OCc1ccccc1 -0.01%
COc1ccc(/C=N/NC(=O)c2nnn(-c3nonc3N)c2-c2cccs2)cc1OC 7.55%
O=C(CNC(=O)c1cccc(F)c1)N/N=C/c1cccc([N+](=O)[O-])c1 16.8%
COc1cc(/C=N/NC(=O)c2cccc([N+](=O)[O-])c2)cc(OC)c1O 20.1%
COc1cc(OC)c(C(=O)NCC2CCCO2)cc1OC (centres undefined) -5.36%
CS(=O)(=O)N1CCCC(C(=O)Nc2ccccc2F)C1 (centres undefined) 1.68%
O=C(O)c1cccc(NC(=O)c2ccccc2NC(=O)c2ccccc2F)c1 9%
Cc1ccc(NC(=O)CN(C)CC(=O)Nc2ccccc2C#N)cc1 8.84%
CC(Oc1ccc(Br)cc1)C(=O)O/N=C(\N)c1ccncc1 (centres undefined) 2.31%
COc1cccc(C(=O)C2CCCN(Cc3cn(C)nc3-c3ccccc3)C2)c1 (centres undefined) -3.2%
COc1cc2[nH]c(-c3cccc(F)c3)cc(=O)c2cc1OC 16.1%
CN(CC(=O)Nc1ccc(S(N)(=O)=O)cc1)Cc1ccccc1F 4.84%
COc1ccc(/C=N/NC(=O)c2cccc([N+](=O)[O-])c2)cc1O 29.7%
O=C(CC1SC(=O)NC1=O)Oc1ccc(/C=N/NC(=O)c2ccccc2O)cc1 (centres undefined) 48.3%
COc1ccc(/C=N/NC(=O)c2cnccn2)cc1O 26.2%
COc1ccc(/C=N/NC(=O)c2cccc([N+](=O)[O-])c2)cc1OC 22.1%
COc1cc(/C=N\NC(=O)C2COc3ccccc3O2)cc(OC)c1O (centres undefined) 37.5%
COc1ccc(/C=N/NC(=O)C2COc3ccccc3O2)cc1OC (centres undefined) -1.14%
COc1cc(/C=N/NC(=O)c2cnccn2)cc(OC)c1OC -1.61%
COc1cc(/C=N/NC(=O)c2ccccc2O)ccc1OCC(=O)Nc1ccccc1 13.3%
N#CCc1c(C#N)c(N)nc(N2CCOCC2)c1C#N 5.53%
CN(Cc1ccccc1)S(=O)(=O)c1ccc(NC(=O)c2ccccc2C(=O)O)cc1 4.64%
Cc1ccc(Cn2cnc3sc4c(c3c2=O)CCC4)c(C)c1 9.2%
O=C(N/N=C\C=C\c1ccc2c(c1)OCO2)C1COc2cc3ccccc3cc2O1 (centres undefined) 7.25%
COc1ccc(C(=O)Nc2cc(C)on2)cc1OC 4.7%
O=C(O)c1sccc1Oc1ccc(NS(=O)(=O)c2ccccc2)cc1 9.58%
O=C(OCc1nc2ccccc2[n+]([O-])c1C(=O)c1ccccc1)c1cccs1 8.13%
CCOc1cc(/C=N/NC(=O)c2c(-c3ccccc3)noc2C)ccc1O 34.1%
COc1cc(/C=N/NC(=O)c2cc[n+]([O-])cc2)ccc1O 27.9%
COc1cc(C(=O)N/N=C/c2ccc(OC(=O)c3ccccc3)c(OC)c2)ccc1O 23.2%
COc1ccc(/C=N/NC(=O)c2cc(C3CC3)[nH]n2)cc1OC 11.7%
COc1cc(/C=N/NC(=O)c2c(-c3ccccc3)noc2C)cc(OC)c1OC 0.27%
CCOc1ccc(/C=N/N(C)c2ccccc2)cc1OC 3.32%
COc1cc(/C=N/N(c2ccccc2)c2ccccc2)ccc1O 18.7%
COc1cc(/C=N/NC(=O)c2cc(C3CC3)[nH]n2)cc(OC)c1OC 8.67%
Cc1c(NS(=O)(=O)c2ccc(Br)s2)c(=O)n(-c2ccccc2)n1C 3.2%
O=C(NCCc1ccco1)c1cc(COc2cccc(C(F)(F)F)c2)on1 29.7%
CCc1ccc(CN2CCC(n3nccc3NC(=O)Cc3ccccc3)CC2)o1 13.5%
Cc1ccc(N(CC(=O)N/N=C/c2cccc(Br)c2)S(C)(=O)=O)cc1 9.07%
CCOc1cc(/C=N\NC(=O)c2c(C)nc3ccccn23)ccc1O 35%
COc1cc(/C=N/NC(=O)c2cccc(C(=O)N/N=C/c3ccc(O)c(OC)c3)n2)ccc1O -2.1%
CC(C)(C)c1cc(C(=O)N/N=C/c2ccc(F)cc2)n(-c2ccccc2)n1 -0.35%
COc1ccc(OC)c(/C=N\NC(=O)c2c(C)nc3cc(C)ccn23)c1 11.2%
COc1cc(/C=N/NC(=O)c2cc3ccccc3[nH]2)ccc1O 27.5%
Cc1ccc(/C=N/NC(=O)c2nc3nc(C)cc(C)n3n2)cc1 22.5%
CC(C)(C)c1cc(C(=O)N/N=C/c2ccccc2O)n(-c2ccccc2)n1 19.8%
Cc1cc(C)n2nc(C(=O)N/N=C/c3ccc(Cl)cc3)nc2n1 6.6%
COc1ccc(S(=O)(=O)N2CCCC(C(=O)NCCC(C)C)C2)cc1 (centres undefined) 5.62%
Cc1cccc(NC(=O)c2cc(-c3cc(C)c(C)cc3O)n[nH]2)c1 4.66%
CCOC(=O)Cc1c(C)nc(SC)[nH]c1=O 1.67%
Cc1nn(C)c(Oc2ccccc2)c1CCNC(=O)CCl -0.24%
COc1cccc(OC)c1C(=O)Nc1ccc(S(=O)(=O)Nc2cc(C)nc(C)n2)cc1 20.7%
COc1ccc(N(CC(=O)NCc2ccncc2)S(=O)(=O)c2ccccc2[N+](=O)[O-])c(OC)c1 2.38%
COc1ccc(/C=N/NC(=O)c2ccc3nc[nH]c3c2)cc1OC 3.44%
COc1cc(/C=N/NC(=O)c2ccc3nc[nH]c3c2)cc(OC)c1OC 8.71%
COCCSc1nc2c(c(=O)[nH]c(=O)n2C)n1CCCc1ccccc1 3.03%
Cc1noc(C)c1COC(=O)c1cccnc1SCC(=O)Nc1ccc2c(c1)OCO2 2.06%
Cc1ccccc1Cn1cnc2c(NS(C)(=O)=O)c(C)c(C)cc21 0.14%
NC(N)=N/N=C/c1c(Cl)cccc1Cl 21.2% and 9.2%
Cc1c(Cl)cccc1N=C(N)N=C(N)N 13.8%
COc1cc(/C=N/N=C2/NC(=O)C(c3ccccc3)S2)ccc1O (centres undefined) 30.9%
COc1ccc(OC)c(N=C2C(=O)Nc3ccccc32)c1 4.71%
COc1cc(/C=N/N=C(/C(=O)c2ccccc2)c2ccccc2)cc(OC)c1O 15.6%
Cc1ccsc1/C=N/N=C1\C(=O)Nc2ccccc21 -4.81%
COc1ccc(O)c(/C=N/N=C2/C(=O)Nc3ccccc32)c1 12.5%
O=C1Nc2ccccc2/C1=N/N=C/c1cccc(O)c1 13.2%
